# According to PubChem BioAssay (NCATS):
# A number with no mark means an inactive call. Results filed as inconclusive are left out. Where a call stands in place of a potency, no number is given. Calls of active or inactive are those of the source. Unless noted, the call rests on the fitted dose curve; in most records, active means well fitted curve in the direction sought with a large enough effect; inconclusive means small, poorly fitted or top-dose-only effect, or another doubt; inactive means no such curve, though single readings can be large; an effect the other way counts as inactive or inconclusive.
# Columns and labels:
# [1] = qHTS for Inhibitors of Plasmodium falciparum (DD2) proliferation (AID 504314); further: potency means the concentration at half of the fitted maximal effect;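 on activity, negative = inhibition: parasite DNA measured by SYBR Green fluorescence after red cell lysis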
# In short: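 Quantitative HTS growth inhibition: SYBR Green I binding to parasite DNA after 72 h drug exposure of infected erythrocytes (0.3% parasitemia, 2.5% hematocrit). Signals normalized per plate to inhibitor and vehicle wells.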
# [2] = qHTS for Inhibitors of Plasmodium falciparum (GB4) proliferation (AID 504315); further: nearly all actives have a fitted effect of over 50% in size; further: potency means the concentration at half of the fitted maximal effect
# In short: (§1)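 Erythrocytes infected with P. falciparum line (0.3% parasitemia, 2.5% hematocrit final) incubated with compounds 72 h at 37 °C, 5% CO2; SYBR Green lysis buffer added, fluorescence read next day. Normalized to 0.29 uM artemisinin and DMSO.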
# [3] = qHTS for Inhibitors of Plasmodium falciparum (7G8) proliferation (AID 504316); further: nearly all actives have a fitted effect of over 65% in size; further: potency means the concentration at half of the fitted maximal effect; on activity change, negative = inhibition: series mostly up to about 6.7 µM
# In short: as §1
# [4] = qHTS for Inhibitors of Plasmodium falciparum (HB3) proliferation (AID 504318); further: nearly all actives have a fitted effect of over 60% in size; further: potency means the concentration at half of the fitted maximal effect
# In short: as §1
# [5] = qHTS for Inhibitors of Plasmodium falciparum (CP250) proliferation (AID 504320)
# In short: as §1
# [6] = molecular target: Glucocorticoid receptor (Homo sapiens) (UniProt P04150); experiment: GR-GFP Redistribution (AID 450;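 active means compounds whose dose series gives a full or clear partial fitted curve of increased nuclear translocation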; further: potency means the concentration at half of the fitted maximal effect); conditions: U2OS GR-GFP nuclear translocation, laser cytometry, 2 h
# Chain of Glucocorticoid receptor (Homo sapiens) (P04150 whole entry, looked up, the tested form may be a part): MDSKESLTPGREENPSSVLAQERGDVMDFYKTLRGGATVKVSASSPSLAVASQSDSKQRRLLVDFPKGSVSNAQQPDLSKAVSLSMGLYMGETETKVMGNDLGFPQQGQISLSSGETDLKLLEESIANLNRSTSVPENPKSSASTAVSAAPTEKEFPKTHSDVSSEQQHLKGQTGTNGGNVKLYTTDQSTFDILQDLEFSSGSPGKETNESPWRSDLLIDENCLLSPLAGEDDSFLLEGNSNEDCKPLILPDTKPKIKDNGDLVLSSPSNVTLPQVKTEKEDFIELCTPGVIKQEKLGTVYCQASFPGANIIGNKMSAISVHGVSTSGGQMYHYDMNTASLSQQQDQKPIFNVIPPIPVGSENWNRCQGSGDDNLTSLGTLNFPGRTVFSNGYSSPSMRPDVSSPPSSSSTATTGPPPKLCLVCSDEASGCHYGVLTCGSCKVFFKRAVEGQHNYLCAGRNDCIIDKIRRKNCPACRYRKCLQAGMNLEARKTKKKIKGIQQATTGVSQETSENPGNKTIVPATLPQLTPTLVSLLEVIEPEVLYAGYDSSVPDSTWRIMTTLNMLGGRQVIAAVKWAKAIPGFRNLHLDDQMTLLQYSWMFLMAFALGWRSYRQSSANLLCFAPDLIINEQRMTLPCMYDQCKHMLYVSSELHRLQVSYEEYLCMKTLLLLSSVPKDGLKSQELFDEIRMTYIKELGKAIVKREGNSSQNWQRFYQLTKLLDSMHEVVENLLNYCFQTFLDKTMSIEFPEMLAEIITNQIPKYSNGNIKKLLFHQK
# [7] = molecular target: Glucocorticoid receptor (Homo sapiens) (UniProt P04150); experiment: GR-EFC Redistribution (AID 451; calls by dose curve; further: potency means the concentration at half of the fitted maximal effect); conditions: CHO-K1 GR-EFC translocation, beta-gal luminescence, 2 h
# In short: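 CHO-K1 cells expressing nuclear EA and GR-ED fragments of b-gal; compounds titrated up to 46 uM final, 2 h at 37 C. GR nuclear translocation read as complemented b-gal luminescence after 1 h RT detection.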
# [8] = molecular target: Mitogen-activated protein kinase 10 (Mus musculus) (UniProt Q61831); experiment: JNK3 AlphaScreen Assay (AID 530; active means well fitted curve in either direction with a large enough effect, not every such curve was filed as active;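 further: kinase came from lysate of stimulated human HepG2 cells; signal reports phosphorylation of biotinylated GST-cJun 1-79 at Ser73 with 10 µM ATP; series mostly up to about 57 µM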)
# In short: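 qHTS format: compounds tested as titrations against IL-1beta/TNF-alpha-activated HepG2 lysate JNK3 with biotin-GST-cJun substrate and 10 uM ATP at room temperature. Loss of anti-phospho-cJun AlphaScreen signal indicates inhibition.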
# [9] = molecular target: Cytochrome P450 3A4 (Homo sapiens) (UniProt P08684); experiment: qHTS Assay for Inhibitors and Substrates of Cytochrome P450 3A4 (AID 884); further: series mostly up to about 57 µM; nearly all actives have a fitted effect of over 50% in size
# Chain of Cytochrome P450 3A4 (Homo sapiens) (P08684 whole entry, looked up): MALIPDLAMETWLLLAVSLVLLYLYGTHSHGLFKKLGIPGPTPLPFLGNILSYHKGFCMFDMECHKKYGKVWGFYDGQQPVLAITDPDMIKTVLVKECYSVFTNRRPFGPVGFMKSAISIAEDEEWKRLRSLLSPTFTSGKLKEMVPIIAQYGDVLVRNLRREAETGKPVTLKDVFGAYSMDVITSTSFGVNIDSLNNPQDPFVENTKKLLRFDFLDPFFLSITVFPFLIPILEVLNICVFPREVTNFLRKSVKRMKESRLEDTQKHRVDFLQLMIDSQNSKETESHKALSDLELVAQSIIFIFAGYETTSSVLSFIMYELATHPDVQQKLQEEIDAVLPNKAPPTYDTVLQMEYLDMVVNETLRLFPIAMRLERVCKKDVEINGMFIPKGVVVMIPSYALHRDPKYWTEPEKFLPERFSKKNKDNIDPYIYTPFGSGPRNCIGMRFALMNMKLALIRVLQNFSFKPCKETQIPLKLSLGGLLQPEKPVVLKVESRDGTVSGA
# In short: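 20 nM human CYP3A4 with 25 uM Luciferin-PPXE (at KM) in 200 mM KPO4, preincubated 10 min with compound; NADPH regeneration started a 60 min RT reaction. Luciferin detected by luminescence, normalized to 57 uM ketoconazole as full inhibition.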
# [10] = molecular target: Cytochrome P450 2D6 (Homo sapiens) (UniProt P10635); experiment: qHTS Assay for Inhibitors and Substrates of Cytochrome P450 2D6 (AID 891); further: potency means the concentration at half of the fitted maximal effect; nearly all actives have a fitted effect of over 60% in size
# Chain of Cytochrome P450 2D6 (Homo sapiens) (P10635 whole entry, looked up): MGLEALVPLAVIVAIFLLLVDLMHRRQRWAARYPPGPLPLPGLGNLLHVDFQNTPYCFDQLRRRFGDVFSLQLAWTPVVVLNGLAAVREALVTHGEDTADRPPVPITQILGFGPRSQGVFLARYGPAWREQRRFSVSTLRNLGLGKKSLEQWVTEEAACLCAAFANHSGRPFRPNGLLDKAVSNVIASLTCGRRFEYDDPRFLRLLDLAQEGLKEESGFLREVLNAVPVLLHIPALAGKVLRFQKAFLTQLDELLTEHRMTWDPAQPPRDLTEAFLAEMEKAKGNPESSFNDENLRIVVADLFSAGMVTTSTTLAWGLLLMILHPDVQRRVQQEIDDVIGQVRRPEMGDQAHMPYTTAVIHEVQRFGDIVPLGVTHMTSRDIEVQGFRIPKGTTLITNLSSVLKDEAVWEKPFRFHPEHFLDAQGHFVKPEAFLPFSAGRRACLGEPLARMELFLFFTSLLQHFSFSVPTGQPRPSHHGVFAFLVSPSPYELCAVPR
# In short: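 Human CYP2D6 (5 nM) with 30 uM Luciferin-ME EGE (at Km) in 100 mM KPO4, compound preincubated 10 min, then NADPH regeneration system for 60 min at room temperature. Luciferin read by luminescence; normalized to 1.43 uM quinidine.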
# [11] = molecular target: Ubiquitin carboxyl-terminal hydrolase 1 (Homo sapiens) (UniProt O94782); experiment: Inhibitors of USP1/UAF1: Pilot qHTS (AID 504865);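 further: rhodamine fluorescence freed from ubiquitin-rhodamine substrate followed over time; top concentration of the series differs between compounds; nearly all actives have a fitted effect of over 35% in size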
# Chain of Ubiquitin carboxyl-terminal hydrolase 1 (Homo sapiens) (O94782 whole entry, looked up): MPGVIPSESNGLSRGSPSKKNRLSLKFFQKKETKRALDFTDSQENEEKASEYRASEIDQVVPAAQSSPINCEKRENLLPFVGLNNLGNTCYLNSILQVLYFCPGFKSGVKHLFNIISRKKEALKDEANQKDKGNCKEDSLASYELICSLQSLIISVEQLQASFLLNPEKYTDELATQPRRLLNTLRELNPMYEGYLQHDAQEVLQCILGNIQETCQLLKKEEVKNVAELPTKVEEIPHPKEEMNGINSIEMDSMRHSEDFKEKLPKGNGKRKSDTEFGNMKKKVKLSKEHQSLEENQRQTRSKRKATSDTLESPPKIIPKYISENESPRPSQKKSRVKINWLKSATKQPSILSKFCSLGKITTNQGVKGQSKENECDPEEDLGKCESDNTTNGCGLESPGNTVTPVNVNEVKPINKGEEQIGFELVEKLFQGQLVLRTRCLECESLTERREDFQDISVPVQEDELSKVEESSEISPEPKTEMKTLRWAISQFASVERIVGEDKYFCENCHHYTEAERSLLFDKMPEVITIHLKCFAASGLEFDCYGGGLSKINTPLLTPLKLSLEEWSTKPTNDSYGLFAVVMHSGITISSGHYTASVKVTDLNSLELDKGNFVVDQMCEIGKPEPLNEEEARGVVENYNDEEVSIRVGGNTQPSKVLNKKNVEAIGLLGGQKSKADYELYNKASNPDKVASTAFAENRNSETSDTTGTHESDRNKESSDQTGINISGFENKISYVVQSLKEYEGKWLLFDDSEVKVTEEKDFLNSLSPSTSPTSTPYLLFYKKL
# In short: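 USP1/UAF1 complex (1nM) preincubated with compound 15 min at room temperature, then Ub-Rho substrate (150nM final) added. Fluorescence read kinetically at 480/540 nm, 6 reads every 60 seconds. Buffer: 50mM HEPES pH 7.8, 0.5mM EDTA, 0.1 mg/ml BSA, 1mM TCEP, 0.01% Tween-20.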
# [12] = molecular target: DNA dC->dU-editing enzyme APOBEC-3G (Homo sapiens) (UniProt Q9HC16); experiment: qHTS for inhibitors of Vif-A3G interactions: Validation (AID 588379)
# Chain of DNA dC->dU-editing enzyme APOBEC-3G (Homo sapiens) (Q9HC16 whole entry, looked up): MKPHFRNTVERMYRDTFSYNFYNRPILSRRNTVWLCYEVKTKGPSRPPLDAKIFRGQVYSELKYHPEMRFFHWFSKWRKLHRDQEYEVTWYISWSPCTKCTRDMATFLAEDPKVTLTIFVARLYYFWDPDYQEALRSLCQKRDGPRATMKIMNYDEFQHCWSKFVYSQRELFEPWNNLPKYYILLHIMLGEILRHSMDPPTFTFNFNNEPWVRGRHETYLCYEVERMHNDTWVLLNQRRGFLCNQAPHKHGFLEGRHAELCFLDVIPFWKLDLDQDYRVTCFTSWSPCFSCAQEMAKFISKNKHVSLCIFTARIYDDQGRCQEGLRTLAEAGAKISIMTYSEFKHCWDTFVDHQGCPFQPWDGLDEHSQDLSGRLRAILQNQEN
# In short: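 HeLa cells stably expressing Vif and A3G-eYFP, 700 cells/well, incubated overnight at 37 deg C, then exposed to compound overnight at 37 deg C. Inhibition of Vif-mediated degradation read as increased yellow fluorescence (Ex 488/Em 500-530) by laser-scanning cytometry.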
# [13] = molecular target: Glutathione peroxidase 1 (Homo sapiens) (UniProt P07203); experiment: Primary qHTS Assay for Inhibitors of Recombinant Selenoprotein Glutathione Peroxidase 1 (GPX1) (AID 1845191); further: nearly all actives have a fitted effect of over 65% in size
# Chain of Glutathione peroxidase 1 (Homo sapiens) (P07203 whole entry, looked up): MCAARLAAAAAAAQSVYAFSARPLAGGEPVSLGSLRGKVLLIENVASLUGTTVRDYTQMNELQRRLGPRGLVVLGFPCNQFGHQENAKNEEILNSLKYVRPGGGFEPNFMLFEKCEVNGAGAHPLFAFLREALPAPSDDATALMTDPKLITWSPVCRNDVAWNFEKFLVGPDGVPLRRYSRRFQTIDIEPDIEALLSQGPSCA
# In short: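 GR-coupled assay: compounds preincubated 30 min at room temperature with GPX1, then reaction started with CHP; final 10 nM GPX1, 1 mM GSH, 0.5 mM CHP, 0.5 mM NADPH, 100 nM GR, 0.01% BSA, pH 7.5 Tris buffer. NADPH fluorescence (340/450 nm) read at 0 and 15 min.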
# [14] = qHTS Assay for Identifying Gametocytocidal Compounds (AID 743244);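 further: actives lower the fluorescent signal which means gametocytes are killed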; conditions: P. falciparum 3D7 stage III-V gametocytes, alamarBlue, 72 h; max response: active compounds read low
# In short: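 Stage III-V P. falciparum 3D7 gametocytes, 20,000 per well, were exposed to compounds for 72 h at 37C, 5% CO2. AlamarBlue was then added for 24 h and viability was read as fluorescence at Ex 525/Em 598 nm.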
# [15] = molecular target: Cytochrome P450 3A4 (Homo sapiens) (UniProt P08684); experiment: qHTS Assay for Activators of Cytochrome P450 3A4 (AID 885); further: nearly all actives have a fitted effect of over 65% in size
# In short: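 Steps: enzyme/substrate mix dispensed; compound added, 10 min RT; NADPH regeneration solution added, 60 min RT; luciferin detection buffer stops reaction; 20 min later luminescence measured.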
# [16] = molecular target: Cytochrome P450 2C19 (Homo sapiens) (UniProt P33261); experiment: qHTS Assay for Inhibitors and Substrates of Cytochrome P450 2C19 (AID 899); further: nearly all actives have a fitted effect of over 60% in size; further: potency means the concentration at half of the fitted maximal effect
# Chain of Cytochrome P450 2C19 (Homo sapiens) (P33261 whole entry, looked up): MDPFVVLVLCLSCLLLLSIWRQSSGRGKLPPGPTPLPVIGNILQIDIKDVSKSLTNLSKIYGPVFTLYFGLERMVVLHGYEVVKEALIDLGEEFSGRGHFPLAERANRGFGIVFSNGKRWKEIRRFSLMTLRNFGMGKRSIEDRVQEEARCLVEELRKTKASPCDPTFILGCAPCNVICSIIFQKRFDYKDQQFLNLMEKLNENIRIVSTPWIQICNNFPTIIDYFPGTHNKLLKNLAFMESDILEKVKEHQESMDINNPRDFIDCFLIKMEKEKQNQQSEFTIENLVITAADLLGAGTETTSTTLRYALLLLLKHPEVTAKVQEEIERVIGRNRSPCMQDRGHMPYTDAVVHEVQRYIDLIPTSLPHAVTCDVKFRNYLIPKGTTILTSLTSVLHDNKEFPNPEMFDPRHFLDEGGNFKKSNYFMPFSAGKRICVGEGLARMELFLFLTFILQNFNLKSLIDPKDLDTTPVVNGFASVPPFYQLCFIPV
# In short: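 5 nM human CYP2C19 with 10uM Luciferin-H EGE (at KM) in 50mM KPO4, compound preincubated 10 min at 37C, then NADPH regeneration for 60 min at 37C. Luciferin read by luminescence after detection reagent; normalized to 57uM ketoconazole as full inhibition.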
# [17] = qHTS Assay for Identification of Small Molecule Agonists for Hypoxia Response Element Signaling Pathway (AID 914; active means well fitted activation curve with a large enough effect in the signal ratio, with a control signal flat, not every such curve was filed as active; the % refers to the signal ratio); conditions: ME-180 (cervical carcinoma) HRE-bla reporter, beta-lactamase ratio, CoCl2, 17 h; active compounds read high
# In short: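 HRE-bla ME-180 cells with beta-lactamase reporter under hypoxia response element, compounds with EC50 CoCl2 for 17 hours at 37 C. CCF4 substrate, 460nm/530nm emission ratio gave %Activity; AC50 from titration series.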
structure (smiles),measurement,setting,value
OC[C@H]1O[C@H](C#Cc2ccccc2)C=C[C@@H]1O,Potency,[1],inactive
same,Potency,[2],inactive
same,Potency,[3],inactive
same,Potency,[4],inactive
CC(C)C(=O)N[C@H]1CCCN1C(=O)C=Cc1ccccc1,Potency,[1],inactive
same,Potency,[2],inactive
same,Potency,[3],inactive
same,Potency,[4],inactive
same,Potency,[5],inactive
COC(=O)C(C(=O)OC)[C@H]1c2ccccc2[C@@H]2C(=C[C@@H](C)[C@H]3C(=O)N(c4ccccc4)C(=O)[C@H]32)N1C(=O)OC,Potency,[1],inactive
same,Potency,[2],inactive
same,Potency,[3],inactive
same,Potency,[4],inactive
same,Potency,[5],inactive
COc1ccc(-c2nc3c(c4c2C[C@H](c2ccccc2)OC4)CN(C(=O)c2cc(I)ccc2F)CC3)c(C)c1,"activity, negative = inhibition",[1],-3.98% [at 1.12 µM]
O=C(c1ccc(F)cc1)C1CCN(CCCCc2ccccc2)CC1,Potency,[6],> 46 µM
same,Potency,[7],> 46 µM
same,Potency,[8],inactive
same,Potency,[9],inactive
same,Potency,[10],0.0126 µM (active)
same,Potency,[11],inactive
same,Potency,[12],inactive
COC(=O)C1=C(C)N(Cc2ccccc2)C(=NCc2cc(OC)c(OC)c(OC)c2)NC1c1cccc(F)c1 (centres undefined),Potency,[1],1.19 µM (active)
O=C1NCCCc2c1oc1ccc(O)cc21,Potency,[13],inactive
C[C@H]1C[C@@H](C)O[C@@]2(C1)C(=O)N(CC1CC1)c1ccccc12,Potency,[1],inactive
same,Potency,[2],inactive
same,Potency,[3],inactive
same,Potency,[4],inactive
same,Potency,[5],inactive
CCOC(=O)NN=C1C[C@@H](O)[C@@H](O)[C@@H]2[C@H]3C(=O)N(Cc4ccc5c(c4)OCO5)C(=O)[C@@H]3CC[C@@H]12,Potency,[1],inactive
same,Potency,[2],inactive
same,Potency,[3],inactive
same,Potency,[4],inactive
same,Potency,[5],inactive
COc1cccc([C@@H]2[C@@H](C)CC[C@@H]3C(=O)NC[C@H](O)CN32)c1,Potency,[1],inactive
same,Potency,[2],inactive
same,Potency,[3],inactive
same,Potency,[4],inactive
C#C[C@@H]1C=C[C@H](Oc2ccc(OC)cc2)[C@H](CO)O1,Potency,[1],inactive
same,Potency,[2],inactive
same,Potency,[3],inactive
same,Potency,[4],inactive
same,Potency,[5],inactive
CCCCCCC(=O)O[C@H]1CC[C@H]2[C@@H]3CCc4cc(O)ccc4[C@H]3CC[C@]12C,max response,[14],-2.62%
same,Potency,[13],inactive
COc1cccc2c1[C@H](C=Cc1ccccc1)[C@@H]([C@H](O)CO)OC2,Potency,[1],inactive
same,Potency,[2],inactive
same,Potency,[3],inactive
same,Potency,[4],inactive
same,Potency,[5],inactive
COC(=O)[C@H](COC(C)(C)C)NC(=O)O[C@@H]1C(=O)c2cc(OC)ccc2O[C@H]1c1cccc(OC)c1,Potency,[1],inactive
same,Potency,[2],inactive
O=C1OC2(CCCCC2)CC2=C1[C@H]1O[C@](CCCCN3C(=O)c4ccccc4C3=O)(Cc3ccccc31)O2,Potency,[1],1.5 µM (active)
same,Potency,[2],1.69 µM (active)
same,Potency,[3],1.69 µM (active)
same,Potency,[4],1.9 µM (active)
COC(=O)[C@H](COC(C)(C)C)NC(=O)O[C@@H]1C(=O)c2ccc(OC)cc2O[C@H]1c1ccc2c(c1)OCO2,Potency,[1],inactive
same,Potency,[2],inactive
same,Potency,[3],inactive
same,Potency,[4],inactive
same,Potency,[5],inactive
COCOc1cc(OC)ccc1C(=O)C=Cc1ccc([N+](=O)[O-])cc1,Potency,[1],1.5 µM (active)
same,Potency,[2],1.69 µM (active)
C=C[C@H](C)[C@](C)(O)c1ccccc1,Potency,[1],inactive
same,Potency,[2],inactive
same,Potency,[3],inactive
same,Potency,[4],inactive
COCCN1C(=O)NC(c2cccc(F)c2)C(C(=O)OC)=C1C (centres undefined),Potency,[1],inactive
same,Potency,[2],inactive
same,Potency,[3],inactive
same,Potency,[4],inactive
same,Potency,[5],inactive
CC(C)(C)c1ccc(O[C@@H]2[C@H](O)CO[C@H]2C=CC#Cc2ccccc2)cc1,Potency,[1],inactive
same,Potency,[2],inactive
same,Potency,[3],inactive
same,Potency,[4],inactive
same,Potency,[5],inactive
CCCCC#C[C@@H]1C=C[C@H](Oc2ccc(C(=O)OC)cc2)[C@@H](COC(=O)OCC)O1,Potency,[1],inactive
same,Potency,[2],inactive
same,Potency,[3],inactive
same,Potency,[4],inactive
same,Potency,[5],inactive
CC#CCN1C(=O)NC(c2ccccc2)C(C(=O)OC)=C1C (centres undefined),Potency,[1],inactive
same,Potency,[2],inactive
same,Potency,[3],inactive
same,Potency,[4],inactive
same,Potency,[5],inactive
C[C@@H]1CC[C@H]2C(=O)NC[C@@H](O)CN2[C@@H]1c1ccc(Br)cc1,"activity change, positive = activation",[15],-42.5% [at 11.4 µM]
same,Potency,[16],2 µM (active)
same,activation,[17],-3.48%
same,Potency,[1],inactive
same,Potency,[2],inactive
same,Potency,[3],inactive
same,Potency,[4],inactive
same,Potency,[5],inactive
CCCCCCCC1=CC2=CC(=O)C(C)(O)C(=O)C2=CN1CCCC (centres undefined),"activity change, negative = inhibition",[9],-26.9% [at 11.4 µM]
same,Potency,[10],3.16 µM (active)
same,"activity, negative = inhibition",[16],80.9% [at 11.4 µM]
same,Potency,[1],inactive
same,Potency,[2],inactive
same,Potency,[3],inactive
same,Potency,[4],inactive
same,Potency,[5],inactive
COC1=CC2C(=O)C(C(c3ccccc3)C2C)C1(C)O (centres undefined),Potency,[1],inactive
same,Potency,[2],inactive
same,Potency,[3],inactive
same,Potency,[4],inactive
same,Potency,[5],inactive
COC(=O)C(C(C)=O)[C@@H](NC(=O)OC(C)(C)C)c1ccccc1 (some centres undefined),Potency,[1],inactive
same,Potency,[2],inactive
same,Potency,[4],inactive
same,Potency,[5],inactive
CC1(OC(=O)C2CCCC2)C(=O)C=C2C=C(c3ccsc3)N(C3CC3)C=C2C1=O (centres undefined),"activity, negative = inhibition",[1],-0.441% [at 1.12 µM]
same,Potency,[2],inactive
same,Potency,[4],inactive
same,Potency,[5],inactive
C[C@@H]1C(c2ccccc2)CC(=O)C(=O)C[C@@H]1C(=O)N1CCCC1 (some centres undefined),Potency,[1],inactive
same,Potency,[2],inactive
same,Potency,[3],inactive
same,Potency,[4],inactive
same,Potency,[5],inactive
CCOC(=O)C(C)=NNC(C)=O,Potency,[1],inactive
same,Potency,[2],inactive
same,Potency,[3],inactive
same,Potency,[4],inactive
same,Potency,[5],inactive
COc1ccc(OC[C@H]2CN3[C@H](c4ccc(Br)cc4)[C@H](C)CC[C@H]3C(=O)O2)cc1,Potency,[1],inactive
same,Potency,[2],inactive
same,Potency,[5],inactive
